Results taken from PubChem BioAssay (Tox21).
Records with an inconclusive call do not appear. Where a call stands in place of a potency, no number is given. Activity calls are given as the source filed them. Unless noted, the call rests on the fitted dose curve.

Assays:
[1] = Nuclear factor erythroid 2-related factor 2/antioxidant responsive element (Nrf2/ARE) small molecule agonists: qHTS cell viability counter screen in human keratinocytes (AID 1919968; active means well fitted curve in the direction sought with a large enough effect in the repeat runs; an effect the other way counts as inactive or inconclusive; further: nearly all actives have a fitted effect of over 55% in size)
In short: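 HaCaT ARE reporter line, 1,500 cells/well; 5 h settle, 37 C/5% CO2; cpd in DMSO pinned; 23 h exposure; CellTiter-Fluor, 1 h; fluorescence.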

[2] = Nuclear factor erythroid 2-related factor 2/antioxidant responsive element (Nrf2/ARE) small molecule agonists: luciferase reporter gene qHTS assay in human keratinocytes (AID 1919969); further: nearly all actives have a fitted effect of over 35% in size; further: potency means the concentration at half of the fitted maximal effect
[3] = molecular target: Gonadotropin-releasing hormone receptor (Homo sapiens) (UniProt P30968); assay: Human gonadotropin-releasing hormone receptor (GnRHR) small molecule agonists, calcium flux assay in GnRHR-HEK293 cells (AID 1920063); further: nearly all actives have a fitted effect of over 35% in size
In short: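 GnRHR-HEK293, 1500 cells/well, 18 h 37 C/5% CO2; Ca dye 1 h 37 C; cpd pinned (DMSO), agonist mode; kinetic FL 480/540, 3 min, 1 s reads; 15 conc, n=3.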

[4] = molecular target: KiSS-1 receptor (Homo sapiens) (UniProt Q969F8); assay: Human kisspeptin (KISS1R) small molecule agonists, calcium flux assay in KISS1R-HEK293 cells (AID 1920064; active means well fitted curve in the direction sought with a large enough effect in the repeat runs; an effect the other way counts as inactive or inconclusive)
In short: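 Stable human KISS1R HEK293 line; 18 h plating, 37 C/5% CO2; calcium dye 1 h 37 C; compound pin transfer; kinetic fluorescence Ex/Em 480/540, 3 min.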

[5] = G protein-coupled receptor (GPCR) small molecule agonists, calcium flux assay: HEK293 wild type cell line counter screen (AID 1920065)
In short: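 Kinetic fluorescence at Ex/Em 480/540, recorded every second over 3 min, served as the read-out after compound addition. Each compound was tested at 15 concentrations in triplicate on cells pre-loaded with calcium dye for 1 h.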

[6] = p53 small molecule agonists, cell-based qHTS assay with human liver microsomes: qHTS cell viability counter screen (AID 1963579); further: nearly all actives have a fitted effect of over 45% in size; further: potency means the concentration at half of the fitted maximal effect
In short: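 Cytotoxicity counter screen: p53RE-bla, 4,000 cells/well; 5 h settle, 37 C/5% CO2; cpd + HLM 0.5 mg/mL + NADPH 0.5 mg/mL (final); 16 h, 37 C; CellTiter-Glo, 30 min RT, luminescence.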

[7] = p53 small molecule agonists, cell-based qHTS assay with rat liver microsomes: qHTS cell viability counter screen (AID 1963580); further: nearly all actives have a fitted effect of over 45% in size
In short: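 p53RE-bla HCT-116 cells were exposed 16 h at 37 C to compounds with rat liver microsomes (0.5 mg/mL) and NADPH (0.5 mg/mL). Viability was measured in the same wells as ATP content by CellTiter-Glo luminescence.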

[8] = p53 small molecule agonists, cell-based qHTS assay: qHTS cell viability counter screen (AID 1963581); further: nearly all actives have a fitted effect of over 45% in size
In short: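 HCT-116 p53RE-bla cells, 4,000/well, plated 5 h before compound pin transfer; 16 h at 37 C; bla substrate 2 h RT; then CellTiter-Glo, 30 min RT, luminescence.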

[9] = molecular target: 5-hydroxytryptamine receptor 2A (Homo sapiens) (UniProt P28223); assay: 5-hydroxytryptamine receptor 2A (HTR2A) small molecule antagonists, cell-based qHTS assay (AID 1963586); further: nearly all actives have a fitted effect of over 45% in size
In short: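 Antagonist-mode intracellular calcium assay: DOI (4 nM) added after 5 min compound pre-incubation at room temperature to dye-loaded HTR2A-CHO cells. Fluorescence followed for 3 min, sampled every second.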

[10] = molecular target: 5-hydroxytryptamine receptor 2A (Homo sapiens) (UniProt P28223); assay: 5-hydroxytryptamine receptor 2A (HTR2A) small molecule agonists, cell-based qHTS assay (AID 1963587); further: nearly all actives have a fitted effect of over 30% in size
In short: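 CHO cells stably expressing human HTR2A, plated 18 h, loaded with calcium dye 1 h at 37 C. Agonist mode: compounds added and intracellular calcium fluorescence recorded kinetically for 2 min at 1 sec intervals.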

[11] = molecular target: Muscarinic acetylcholine receptor M1 (Homo sapiens) (UniProt P11229); assay: Cholinergic receptor muscarinic 1 (CHRM1) small molecule antagonists, cell-based qHTS assay (AID 1963588); further: nearly all actives have a fitted effect of over 40% in size; further: potency means the concentration at half of the fitted maximal effect
In short: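 CHRM1-CHO calcium-flux assay, antagonist mode. Cells were seeded 18 h, dye-loaded 1 h at 37 C and given compound for 5 min at RT, then acetylcholine was added at 50nM. FDSS fluorescence was read 3 min; 15 concentrations, three runs.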

[12] = molecular target: Muscarinic acetylcholine receptor M1 (Homo sapiens) (UniProt P11229); assay: Cholinergic receptor muscarinic 1 (CHRM1) small molecule agonists, cell-based qHTS assay (AID 1963589); further: nearly all actives have a fitted effect of over 35% in size
In short: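 Human M1 in stable CHO line; 18 h plating, 1 h dye load 37 C; cpd added (agonist mode); Ca2+ fluorescence kinetic read, 1 s intervals; 15 conc, 3 runs.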

[13] = cAMP Responsive Elements (CRE) small molecule agonists, cell-based qHTS assay (AID 1963590)
In short: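 HEK 293T CRE-bla, 2,000 cells/well, 18 h preincubation 37 C/5% CO2; cpds (DMSO) pinned, 3 h; LiveBLAzer B/G FRET substrate, 2 h RT.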

[14] = cAMP Responsive Elements (CRE) small molecule antagonists, cell-based qHTS assay (AID 1963591; active means well fitted inhibition curve with a large enough effect in the signal ratio in the repeat runs, not every such curve was filed as active; the % refers to the signal ratio)
In short: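 Beta-lactamase reporter read by FRET substrate (LiveBLAzer B/G) after 2 h at room temperature. CRE-bla HEK293T cells had received compound plus 0.25 uM (final) NKH477 for 3 h at 37 °C.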

[15] = molecular target: Beta-2 adrenergic receptor (Homo sapiens) (UniProt P07550); assay: Adrenergic beta2 receptor (ADRB2) small molecule antagonists, cell-based qHTS assay (AID 1963592); further: series mostly up to about 92 µM; nearly all actives have a fitted effect of over 50% in size
In short: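 Cells (CHO, stable ADRB2 overexpression) incubated 18-20hr at 37C; compounds added from DMSO; agonist mix (1nM isoproterenol, 100uM IBMX, 25uM Ro-20-1724) added; 0.5hr RT; d2-cAMP and anti-cAMP-cryptate added; 1hr RT; 665/615 nm read.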

[16] = molecular target: D(2) dopamine receptor (Homo sapiens) (UniProt P14416); assay: Dopamine D2 receptor (DRD2) small molecule agonists, cell-based qHTS assay (AID 1963594); further: nearly all actives have a fitted effect of over 35% in size
In short: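 HEK293 cells stably expressing human DRD2, pre-treated with PDE inhibitor Ro20-1724 (0.1 mM final) and compound 10 min at room temperature, then stimulated with NKH477 (200nM […]) for 30 min. cAMP read by HTRF (665/620 nm).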

[17] = molecular target: Beta-2 adrenergic receptor (Homo sapiens) (UniProt P07550); assay: Adrenergic beta2 receptor (ADRB2) small molecule agonists, cell-based qHTS assay (AID 1963593);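 further: CHO cells stably overexpressing human ADRB2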
In short: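 CHO cells stably over-expressing ADRB2 were plated overnight at 37C, then dosed with compounds plus a stimulation mix containing 100uM IBMX and 25uM Ro-20-1724 for 0.5hr at room temperature. cAMP was measured by HTRF competition, 1hr.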

[18] = molecular target: D(2) dopamine receptor (Homo sapiens) (UniProt P14416); assay: Dopamine D2 receptor (DRD2) small molecule antagonists, cell-based qHTS assay (AID 1963595; active means well fitted inhibition curve with a large enough effect in the signal ratio in the repeat runs, with a control signal flat; the % refers to the signal ratio)
In short: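 Stable D2 receptor HEK293 line, 24 h after seeding. Compound preincubated 10 min, then quinpirole (12 nM) with forskolin analogue NKH477 (200 nM), 30 min, room temperature. Detection by time-resolved FRET of cAMP.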

[19] = p53 small molecule agonists, cell-based qHTS assay (AID 1963582; active means well fitted activation curve with a large enough effect in the signal ratio in the repeat runs, not every such curve was filed as active; the % refers to the signal ratio)
In short: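 Reporter line: p53RE-bla. Pre-incubation 5 h, 37 C, 5% CO2; compound (DMSO, pin tool) 16 h, 37 C; B/G FRET substrate 2 h RT; fluorescence intensity read.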

Chain of Beta-2 adrenergic receptor (Homo sapiens) (P07550 whole entry, looked up): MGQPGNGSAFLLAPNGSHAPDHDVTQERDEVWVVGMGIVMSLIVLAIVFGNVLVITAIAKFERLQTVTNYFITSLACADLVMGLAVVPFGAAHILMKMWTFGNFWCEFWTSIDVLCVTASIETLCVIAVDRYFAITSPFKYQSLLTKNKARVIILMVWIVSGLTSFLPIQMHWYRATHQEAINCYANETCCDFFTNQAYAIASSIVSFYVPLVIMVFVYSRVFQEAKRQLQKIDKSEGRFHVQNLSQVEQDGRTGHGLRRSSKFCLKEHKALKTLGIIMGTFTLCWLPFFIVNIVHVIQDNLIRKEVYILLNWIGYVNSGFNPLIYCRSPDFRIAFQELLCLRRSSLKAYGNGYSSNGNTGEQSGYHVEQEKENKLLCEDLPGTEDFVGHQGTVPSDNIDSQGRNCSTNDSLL
Chain of Gonadotropin-releasing hormone receptor (Homo sapiens) (P30968 whole entry, looked up): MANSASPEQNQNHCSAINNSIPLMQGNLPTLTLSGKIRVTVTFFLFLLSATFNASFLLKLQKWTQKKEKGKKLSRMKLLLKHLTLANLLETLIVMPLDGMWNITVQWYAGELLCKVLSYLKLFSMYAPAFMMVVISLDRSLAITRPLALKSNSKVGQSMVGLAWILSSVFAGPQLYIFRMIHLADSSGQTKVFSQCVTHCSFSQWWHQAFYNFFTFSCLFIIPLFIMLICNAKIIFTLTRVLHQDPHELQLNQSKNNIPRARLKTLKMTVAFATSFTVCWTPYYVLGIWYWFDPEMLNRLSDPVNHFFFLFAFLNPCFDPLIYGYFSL
Chain of KiSS-1 receptor (Homo sapiens) (Q969F8 whole entry, looked up): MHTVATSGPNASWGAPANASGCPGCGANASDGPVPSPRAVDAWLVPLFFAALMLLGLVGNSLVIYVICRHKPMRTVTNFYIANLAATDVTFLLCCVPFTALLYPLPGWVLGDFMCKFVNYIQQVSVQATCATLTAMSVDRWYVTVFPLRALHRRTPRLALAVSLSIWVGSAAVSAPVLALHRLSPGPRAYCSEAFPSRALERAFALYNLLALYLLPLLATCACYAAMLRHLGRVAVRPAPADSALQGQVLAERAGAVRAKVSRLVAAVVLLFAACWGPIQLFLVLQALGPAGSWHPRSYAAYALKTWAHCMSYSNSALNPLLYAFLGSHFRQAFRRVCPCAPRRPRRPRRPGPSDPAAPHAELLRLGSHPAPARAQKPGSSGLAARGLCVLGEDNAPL
Chain of 5-hydroxytryptamine receptor 2A (Homo sapiens) (P28223 whole entry, looked up): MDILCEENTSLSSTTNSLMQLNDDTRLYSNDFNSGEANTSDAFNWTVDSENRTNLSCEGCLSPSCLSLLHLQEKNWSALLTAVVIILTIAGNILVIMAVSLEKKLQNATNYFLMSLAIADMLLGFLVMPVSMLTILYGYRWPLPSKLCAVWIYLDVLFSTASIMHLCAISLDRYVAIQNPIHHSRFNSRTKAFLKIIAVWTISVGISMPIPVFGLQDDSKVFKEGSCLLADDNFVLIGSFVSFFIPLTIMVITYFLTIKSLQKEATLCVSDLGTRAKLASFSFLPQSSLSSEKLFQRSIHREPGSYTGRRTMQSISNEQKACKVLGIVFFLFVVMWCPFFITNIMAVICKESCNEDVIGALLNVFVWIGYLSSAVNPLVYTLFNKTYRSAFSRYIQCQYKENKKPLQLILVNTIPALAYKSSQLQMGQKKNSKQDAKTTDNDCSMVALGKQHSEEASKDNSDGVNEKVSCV
Chain of Muscarinic acetylcholine receptor M1 (Homo sapiens) (P11229 whole entry, looked up): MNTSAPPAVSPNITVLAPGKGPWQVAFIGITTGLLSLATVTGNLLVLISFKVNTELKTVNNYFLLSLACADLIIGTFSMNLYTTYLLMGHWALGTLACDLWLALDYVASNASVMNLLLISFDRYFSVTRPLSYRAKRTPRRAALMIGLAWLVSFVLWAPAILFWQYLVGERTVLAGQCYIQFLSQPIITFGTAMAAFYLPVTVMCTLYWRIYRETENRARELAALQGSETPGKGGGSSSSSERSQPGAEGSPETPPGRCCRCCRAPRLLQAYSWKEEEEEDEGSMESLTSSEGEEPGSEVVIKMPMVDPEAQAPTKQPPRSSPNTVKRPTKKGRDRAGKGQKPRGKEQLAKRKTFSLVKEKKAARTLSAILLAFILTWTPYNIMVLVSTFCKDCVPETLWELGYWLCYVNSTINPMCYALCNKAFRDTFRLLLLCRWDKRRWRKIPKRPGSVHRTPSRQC
Chain of D(2) dopamine receptor (Homo sapiens) (P14416 whole entry, looked up): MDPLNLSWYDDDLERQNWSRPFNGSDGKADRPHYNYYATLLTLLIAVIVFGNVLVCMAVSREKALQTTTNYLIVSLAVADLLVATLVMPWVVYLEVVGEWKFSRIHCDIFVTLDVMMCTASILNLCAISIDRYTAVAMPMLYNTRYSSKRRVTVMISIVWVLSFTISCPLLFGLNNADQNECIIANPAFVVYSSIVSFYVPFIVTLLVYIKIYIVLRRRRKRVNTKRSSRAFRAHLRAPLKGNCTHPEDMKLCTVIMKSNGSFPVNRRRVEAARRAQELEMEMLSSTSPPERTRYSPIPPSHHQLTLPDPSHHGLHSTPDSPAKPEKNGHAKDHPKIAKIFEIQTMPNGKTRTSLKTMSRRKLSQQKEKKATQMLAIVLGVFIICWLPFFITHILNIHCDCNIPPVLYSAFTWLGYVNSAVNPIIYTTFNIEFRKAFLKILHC

SMILES | Potency [1] | Potency [2] | Potency [3] | Potency [4] | Potency [5] | Potency [6] | Potency [7] | Potency [8] | Potency [9] | Potency [10] | Potency [11] | Potency [12] | Potency [13] | Potency [14] | Potency [15] | Potency [16] | Potency [17] | Potency [18] | Potency [19]
CCOP(=O)(SC(C)CC)N1CCSC1=O (stereo not given) | inactive | inactive | inactive | inactive | inactive | inactive | inactive | inactive | inactive | inactive | inactive | inactive | inactive | inactive | inactive | inactive |  |  | 
Cc1cc(OC(=O)N(C)C)nn1C(=O)N(C)C | inactive | inactive | inactive | inactive | inactive | inactive | inactive | inactive | inactive | inactive | inactive | inactive | inactive | inactive | inactive | inactive |  |  | 
CCC1(CC)C(=O)N=C(O)NC1=O | inactive | inactive | inactive | inactive | inactive | inactive | inactive | inactive | inactive | inactive | inactive | inactive | inactive | inactive | inactive | inactive | inactive | inactive | 
Nc1cc2c3c(c1)C(c1ccccc1)=N[C@@H](NC(=O)c1cccnc1)C(=O)N3CC2 | inactive | inactive | inactive | inactive | inactive | inactive | inactive | inactive | inactive | inactive | inactive | inactive | inactive |  | inactive | inactive | inactive | inactive | 
CCOP(=S)(OCC)Oc1ccc(Cl)cc1Cl | inactive | inactive | inactive | inactive | inactive | 45.8 µM (active) | inactive | inactive | inactive | inactive | inactive | inactive |  | inactive | inactive | inactive |  | inactive | inactive
CC[C@H](O)C(C[C@H](C)N(C)C)(c1ccccc1)c1ccccc1 | inactive | inactive | inactive | inactive | inactive | inactive | inactive | inactive | inactive | inactive | 34.1 µM (active) | inactive | inactive | inactive | inactive | inactive | inactive | inactive | 
ClC(Cl)Br | inactive | inactive | inactive | inactive | inactive | inactive | inactive | inactive | inactive | inactive | inactive | inactive | inactive | inactive | inactive |  | inactive | inactive | 
Clc1cc(Cl)c(Cl)c(Cl)c1 | inactive | inactive | inactive | inactive | inactive | inactive | inactive | inactive | inactive | inactive | inactive | inactive | inactive | inactive | inactive | inactive |  |  | 
Oc1c(Cl)cccc1Cl | inactive | inactive | inactive | inactive | inactive | inactive | inactive | inactive | inactive | inactive | inactive | inactive | inactive | inactive | inactive | inactive | inactive | inactive | 
CCOC(=O)Cc1ccccc1 | inactive | inactive | inactive | inactive | inactive | inactive | inactive | inactive | inactive | inactive | inactive | inactive | inactive | inactive | inactive | inactive |  | inactive | 
CCNP(=S)(OC)O/C(C)=C/C(=O)OC(C)C (stereo not given) | inactive | inactive | inactive | inactive | inactive | inactive | inactive | inactive | inactive | inactive |  | inactive | inactive | inactive | inactive | inactive | inactive | inactive | inactive
CCC(C)Nc1c([N+](=O)[O-])cc(C(C)(C)C)cc1[N+](=O)[O-] (stereo not given) | inactive | 54.5 µM (active) | inactive | inactive | inactive | inactive | inactive | inactive | inactive | inactive | inactive | inactive | inactive | inactive | inactive | inactive |  | inactive | 
Cc1ccn2nc(S(=O)(=O)Nc3c(F)cccc3F)nc2n1 | inactive | inactive | inactive | inactive | inactive | inactive | inactive | inactive | inactive | inactive | inactive | inactive | inactive | inactive | inactive | inactive |  | inactive | 
CCCSP(=O)(OCC)Oc1ccc(Br)cc1Cl (stereo not given) | inactive | inactive | inactive | inactive | inactive | inactive | inactive | inactive | inactive | inactive | inactive | inactive | inactive | inactive | inactive | inactive |  | inactive | 
O=C1OC(=O)C2C1C1(Cl)C(Cl)=C(Cl)C2(Cl)C1(Cl)Cl (stereo not given) | inactive | inactive | inactive | inactive | inactive | inactive | inactive | inactive | inactive | inactive | inactive | inactive | inactive | inactive | inactive |  |  | inactive | 
O=P(O)(O)c1ccccc1 | inactive | inactive | inactive | inactive | inactive | inactive | inactive | inactive | inactive | inactive | inactive | inactive | inactive | inactive | inactive | inactive | inactive | inactive | 
ClCCCCBr | inactive | inactive | inactive | inactive | inactive | inactive | inactive | inactive | inactive | inactive | inactive | inactive | inactive | inactive | inactive | inactive | inactive |  | 
